Source: publication PMC5540273 (PLoS ONE, 2017)

Assays:
Settings in all cases: concentration: 1 μM, replicates: in singlicate; n = 1
IRAK1 = test system: IRAK1
IRAK3 = test system: IRAK3
IRAK4 = test system: IRAK4
ITK = test system: ITK
[1] = test system: JAK1(JH1domain-catalytic)
[2] = test system: JAK1(JH2domain-pseudokinase)
[3] = test system: JAK2(JH1domain-catalytic)
[4] = test system: JAK3(JH1domain-catalytic)
JNK1 = test system: T1, JNK1
T1 construct: gene MAPK8

JNK2 = test system: T2, JNK2
T2 construct: gene MAPK9
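Note: KINOMEscan kinase panel screen.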

Compound	%Inh (IRAK1) [%]	%Inh (IRAK3) [%]	%Inh (IRAK4) [%]	%Inh (ITK) [%]	%Inh [1] [%]	%Inh [2] [%]	%Inh [3] [%]	%Inh [4] [%]	%Inh (JNK1) [%]	%Inh (JNK2) [%]
O=c1cc(N2CCOCC2)nc2n(Cc3cccc(Cl)c3Cl)c3ccccc3n12 [GSK2299009]	12	15	4	13	24	0	0	0	7	32
COc1ccc(CSc2nnc(-c3ccc4nccn4c3)o2)cc1C(F)(F)F	44	30	38	20	0	0	13	1	0	0
Nc1nccc(-c2c(-c3ccc(F)cc3)ncn2C2CCN(Cc3ccccc3)CC2)n1 [SB-219980]	0	0	0	7	0	0	0	0	62	95.2
COc1cccc(C2=C(Nc3cc(Cl)c(O)c(Cl)c3)C(=O)NC2=O)c1 [SB-390767]	43	0	47	18	12	0	40	93.7	27	20
CCCCc1nn2ncccc2c1-c1ccnc(NC2CC2)n1 [GW684374]	28	13	12	0	7	0	0	0	63	84
Cc1ccccc1-c1cc(-c2c[nH]nc2-c2ccccn2)ccn1 [GW680061]	28	2	4	12	4	0	12	0	38	30
Cc1c(Cn2c(C)c(C)n3c(=O)cc(N4CCOCC4)nc23)cccc1C(F)(F)F [GSK2328680]	0	0	0	15	0	0	0	0	50	0
Cc1ccc(NC(=O)Nc2ccccc2)cc1-c1ccc(C(=O)Nc2ccncc2)cc1 [GSK1398471]	0	0	0	8	31	0	0	0	11	29
COc1nccc(-c2c(-c3ccc(F)cc3)ncn2CCCN2CCOCC2)n1 [SB-282852]	3	0	0	53	36	0	4	12	41	61
O=C1NC(=O)C(c2ccc(Cl)cc2)=C1Nc1cccc(Cl)c1 [SB-317651]	0	0	0	5	26	0	11	0	61	56
CS(=O)(=O)Cc1ccc(Nc2nccc(-c3c(-c4cccc(NC(=O)C5CCCCC5)c4)nn4ncccc34)n2)cc1 [GSK350559]	24	3	25	6	0	0	16	43	43	49
Cc1ccc(NC(=O)Nc2ccccc2F)cc1-c1ccc(C(=O)Nc2ccncc2)cc1 [GSK1398477]	0	31	1	19	12	0	12	0	28	27
COc1ccc(CSc2nnc(-c3ccc4ncsc4c3)o2)cc1C(F)(F)F	0	0	9	0	25	0	0	0	0	0
COc1ccc(Nc2nccc(NCCNC(=O)Nc3cc(C)ccc3C)n2)cc1 [GSK1379899]	0	8	3	10	0	0	16	0	20	0
Fc1ccc(-c2nn3cccc(F)c3c2-c2ccncc2)cc1 [GW475620]	9	2	0	0	10	30	17	0	61	93.5
FC(F)(F)c1ccccc1-c1cc(-c2c[nH]nc2-c2ccccn2)ccn1 [GW679396]	0	0	0	8	5	0	0	0	30	32
COC(=O)C(NC(=O)NC1CCN(c2ccnc(Nc3ccc(F)cc3)n2)C1)c1ccccc1 (stereo not shown) [GSK1379712]	31	6	0	0	17	5	0	0	1	0

Compound	%Inh (IRAK1) [%]	%Inh (IRAK3) [%]	%Inh (IRAK4) [%]	%Inh (ITK) [%]	%Inh [1] [%]	%Inh [2] [%]	%Inh [3] [%]	%Inh [4] [%]	%Inh (JNK1) [%]	%Inh (JNK2) [%]
CS(=O)(=O)CCNCc1nc(-c2ccc3ncnc(Nc4ccc5c(cnn5Cc5ccccc5)c4)c3c2)cs1.Cl.Cl [GW569716]	37	0	19	17	0	0	0	0	12	2
Cc1ccc(-c2nc(Nc3ccncc3)c3ccccc3n2)s1 [GSK189015]	0	19	2	22	16	38	3	0	20	19
CNc1cc(-c2ccc3c(N)n[nH]c3c2)nc(N)n1 [GSK2224810]	0	0	0	3	12	35	4	0	0	6
COC(=O)c1cccc(NC(=O)NC2CCN(c3ccnc(Nc4ccc(OC)cc4)n3)C2)c1 (stereo not shown) [GSK1379746]	35	0	23	13	14	0	2	0	37	0
CC(C)c1cc(-c2ccc3c(N)n[nH]c3c2)nc(N)n1 [GSK2250882]	31	4	0	11	0	8	0	0	21	30
CCn1c(-c2c(N)noc2C)nc2cnccc21 [SB-737856]	15	29	34	16	8	0	11	0	15	23
O=C1NC(=O)C(c2ccc(Cl)cc2)=C1Nc1ccc(O)cc1 [SB-340867]	0	0	0	0	0	0	14	0	3	0
Cc1cnc(N)c(/C=C/c2cncc(C(=O)NCCc3ccc(Cl)cc3Cl)c2)c1.Cl [GSK190937]	16	0	0	0	0	0	0	0	0	18
Cl.Cl.Cl.N#Cc1ccc(CCNc2nccc(-c3cccc(CN4CCNCC4)c3)n2)cc1 [GSK2137462]	0	0	0	7	3	6	0	0	32	0
Cn1cncc1C(=O)NC1CCN(c2ccnc(Nc3ccc(F)cc3)n2)C1 (stereo not shown) [GSK1379717]	41	0	26	1	17	0	100	0	29	3
Cc1ccc(NC(=O)c2ccc(Cl)cc2)cc1-c1ccc(C(=O)Nc2ccncc2)cc1 [GSK1398467]	30	3	14	8	0	0	0	0	19	15
COc1ccc(CSc2nnc(-c3ccc4c(c3)CCO4)o2)cc1	0	0	0	8	18	0	0	0	0	0
Cc1ccc(NC(=O)Nc2ccc(Cl)cc2)cc1-c1ccc(C(=O)Nc2ccncc2)cc1 [GSK1398472]	17	4	7	18	6	0	0	0	0	7
COc1cccc(NC(=O)Nc2ccc(C)c(-c3ccc(C(=O)Nc4ccncc4)cc3)c2)c1 [GSK1398474]	0	7	1	11	20	0	0	0	8	39
Cn1cnc2c(N)ncnc21 [SKF-97623]	0	0	0	7	19	0	0	6	1	0
CCc1ccc(-c2ccc3c(c2)-c2n[nH]cc2S(=O)(=O)N3C)cc1	0	0	0	0	18	14	3	0	1	0
CNc1nc(-c2ccc3c(N)n[nH]c3c2)cc(N2C[C@@H](C(=O)Nc3ccccc3)CC[C@H]2C)n1 [GSK2298859]	0	0	8	12	0	0	0	0	2	15
